The list is not random: actives were taken first. Their share in the collection is about 1.3%.
WRN inhibitor: inhibitors of human WRN helicase | Q14191 | WRN helicase unwinding, fluorescent forked duplex, kinetic | Potency, µM (titrated, usually from 114 µM), usual class: inhibitors | 360,000 compounds, 0.46% hits | AID 651768; further: nearly all actives have a fitted effect of over 55% in size
Target sequence (Q14191 whole entry, looked up): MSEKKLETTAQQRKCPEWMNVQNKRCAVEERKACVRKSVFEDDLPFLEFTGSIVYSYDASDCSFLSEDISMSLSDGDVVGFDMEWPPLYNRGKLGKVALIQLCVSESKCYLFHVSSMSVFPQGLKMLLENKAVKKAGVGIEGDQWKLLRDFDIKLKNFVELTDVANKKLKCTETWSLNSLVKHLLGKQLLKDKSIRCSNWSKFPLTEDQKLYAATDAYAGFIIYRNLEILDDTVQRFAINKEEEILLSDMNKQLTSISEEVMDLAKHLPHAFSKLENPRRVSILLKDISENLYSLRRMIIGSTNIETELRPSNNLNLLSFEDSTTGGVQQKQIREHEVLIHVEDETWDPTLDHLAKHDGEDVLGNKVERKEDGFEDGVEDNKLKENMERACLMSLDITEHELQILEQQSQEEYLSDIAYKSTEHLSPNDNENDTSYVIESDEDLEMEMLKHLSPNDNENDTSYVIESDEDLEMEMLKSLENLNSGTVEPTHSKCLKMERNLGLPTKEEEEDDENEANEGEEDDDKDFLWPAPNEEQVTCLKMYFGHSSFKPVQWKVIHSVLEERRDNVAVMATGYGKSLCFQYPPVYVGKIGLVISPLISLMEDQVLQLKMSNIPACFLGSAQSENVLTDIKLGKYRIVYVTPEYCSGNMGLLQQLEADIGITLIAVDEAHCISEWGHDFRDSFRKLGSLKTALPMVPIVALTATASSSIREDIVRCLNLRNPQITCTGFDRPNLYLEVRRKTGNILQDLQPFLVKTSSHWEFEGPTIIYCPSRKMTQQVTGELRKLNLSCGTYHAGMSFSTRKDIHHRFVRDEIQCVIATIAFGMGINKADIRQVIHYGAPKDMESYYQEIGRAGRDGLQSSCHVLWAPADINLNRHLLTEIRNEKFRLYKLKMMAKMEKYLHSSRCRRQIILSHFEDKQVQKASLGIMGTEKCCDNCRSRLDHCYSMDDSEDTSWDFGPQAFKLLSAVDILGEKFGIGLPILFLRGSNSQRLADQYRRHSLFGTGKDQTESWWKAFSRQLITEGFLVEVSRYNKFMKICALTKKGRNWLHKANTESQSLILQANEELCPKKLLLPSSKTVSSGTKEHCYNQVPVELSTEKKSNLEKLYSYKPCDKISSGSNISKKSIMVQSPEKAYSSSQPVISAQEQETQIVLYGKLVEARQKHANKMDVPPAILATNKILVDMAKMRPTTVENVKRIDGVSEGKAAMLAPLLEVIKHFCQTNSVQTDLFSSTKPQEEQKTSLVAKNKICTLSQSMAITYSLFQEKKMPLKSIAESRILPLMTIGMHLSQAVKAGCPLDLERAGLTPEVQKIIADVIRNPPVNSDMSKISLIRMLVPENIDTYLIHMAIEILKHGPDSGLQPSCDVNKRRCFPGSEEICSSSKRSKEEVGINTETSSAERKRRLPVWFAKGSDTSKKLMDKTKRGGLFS
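Screening of the MLSMR collection measured strand separation of a quenched forked DNA duplex (100 nM) by 20 nM WRN with 2 mM ATP, all final. Compounds were preincubated with enzyme 15 min at room temperature.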
FEN1 inh: human FEN1 inhibition. AID 588795. 390,000 compounds, 0.35% hits. Potency, µM (series often up to 114 µM), most hits filed as inhibitors. P39748. Recombinant FEN1 flap cleavage, fluorescence, 15 min; further: nearly all actives have a fitted effect of over 65% in size
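Recombinant FEN1 (10 nM) was preincubated with pin-transferred compounds for 15 min at room temperature, then flap DNA substrate (50 nM final) was added. Plates were read at 0 and 15 min, and normalized concentration–response data were fitted to a four-parameter Hill equation.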
Glioma ERSR ind: inducers of ER stress response in human glioma cells | U87-MG GRP78 promoter luciferase reporter, 16 h | Potency, µM, usual class: activators | 420,000 compounds, 0.02% hits; further: series mostly up to about 76 µM; nearly all actives have a fitted effect of over 35% in size
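Stably transfected U87-MG glioma cells carrying a GRP78-based luciferase sensor; 16 h compound incubation. Luminescence end-point read 10 min after Bright-Glo addition at room temperature.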
Pin1 inh: human Pin1 inhibition; Q13526; Pin1 FP peptide displacement, HiFluor488, 10 min; Potency, µM (series often up to 115 µM), hits mostly inhibitors; 390,000 compounds, 0.009% hits; active means well fitted inhibition curve with a large enough effect in the polarisation, with a control signal flat, not every such curve was filed as active; inconclusive means small, poorly fitted or top-dose-only effect, or effect the other way, or a change in a side signal; inactive means no such curve, though single readings can be large or run the other way; the % refers to the polarisation
PI5P4Ka inh: inhibitors of human PI5P4K alpha | max response, % | AID 652105 | PI5P4Kalpha enzyme, ADP-Glo luminescence, 60 min; active compounds read low | 330,000 compounds, 1.2% hits; active means max response of -50% or lower; inconclusive means between -30% and -50%; inactive means -30% or higher; further: value at the top dose of about 77 µM
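ADP-Glo luminescence end-point after a 60 min room-temperature kinase reaction. PI5P4Kalpha and substrate in HEPES pH 7.4 buffer with EGTA, 0.1% CHAPS and 5% DMSO; ATP at 5 microM final.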
Tb PGK inh: T. brucei PGK inhibition. AID 602233. PGK/GAPDH coupled, Kinase-Glo luminescence, 60 min. Potency, µM (series often up to 57.5 µM), most hits filed as inhibitors. 380,000 compounds, 0.043% hits. P07378; further: nearly all actives have a fitted effect of over 60% in size
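Luminescent ATP detection (Kinase-Glo Plus) follows a 60-minute room-temperature incubation, with wells lacking PGK as controls. Buffer: 100 mM TEA (pH 7.6), 5 mM MgCl2, 0.01% Tween-20. Coupling enzyme GAPDH (100 nM final) supplies unstable 1,3-BPG in-well.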
Hits are given with their value; – = inactive; ? = inconclusive; · = no result given; [ ] = another dose, or the depositor's remark. Unless noted, the call rests on the fitted dose curve; in most records, active means well fitted curve in the direction sought with a large enough effect; inconclusive means small, poorly fitted or top-dose-only effect, or another doubt; inactive means no such curve, though single readings can be large; an effect the other way counts as inactive or inconclusive.

SMILES	WRN inhibitor	FEN1 inh	Glioma ERSR ind	Pin1 inh	PI5P4Ka inh	Tb PGK inh
Cc1cc(C(=O)NCC2CCC3(CCN(Cc4cccc(F)c4F)CC3)O2)n(C)n1 (stereo not given)	·	·	–	·	·	·
C=C(C)C1CCC2(C(=O)O)CCC3(C)C(CCC4C5(C)C(C=O)C(O)C(C)(C)C5CCC43C)C12 (stereo not given)	–[11.6 µM]	–	–	–	-54	–
N#Cc1c(-c2cccc(Br)c2)cc(-c2ccco2)[nH]c1=O	?	–	–	?	-62	–
COc1cc(-c2cnc3c(NC(C)=O)cc(-c4ccc(N5CCN(C)CC5)cc4)cn23)cc(OC)c1OC	–	·	–	·	–	·
Cc1cc(/C=C2\SC(=S)NC2=O)c(C)n1C	?	?	–	?	·	–
O=C1CC(c2ccc(O)c(O)c2)Oc2cc(O)cc(O)c21 (stereo not given)	?	?	?	–	–	–
CCc1ccc(S(=O)(=O)/N=C2/C=C(Sc3ncn[nH]3)C(=O)c3ccccc32)cc1	20µM	79µM	–	43µM	-94	?
Cc1ccc(C)c(N(CC(=O)N/N=C/c2ccc(-c3ccc([N+](=O)[O-])cc3)o2)S(=O)(=O)c2ccccc2)c1	–	–	–	?	·	·
O=C(O)CN1C(=O)/C(=C\c2cn(-c3ccccc3)nc2-c2ccccc2)SC1=S	–	?	–	43µM	?	–
O=C(Nc1nc(-c2ccccn2)cs1)c1ccc(-c2ccccc2F)o1	–	–	31.6µM	–	–	–
CCc1nn2c(=O)cc(NC3CNC3)nc2s1	·	·	·	–	·	·
N=C1C=CC(=C(c2ccc(N)cc2)c2ccc(N)cc2)C=C1	–	–	–	?	-52.5	?
Cc1ncc2c(c1CNC(=O)CN1CCCC1)CCN(C(=O)c1ccc(F)cc1F)C2	·	·	–	·	·	·
CCCc1[nH]nc2c1C(c1ccsc1)C(C#N)=C(N)O2 (stereo not given)	–	–	–	–	?	–
O=C1CSC(=S)N1/N=C/c1ccc2c(c1)OCCO2	–	–	–	–	-57.4	–
CO[C@H]1[C@H](NC(=O)c2ccsc2)c2ccccc2C12CCN(Cc1cccc3ncccc13)CC2	·	·	–	·	·	·
CCN(CC)c1ccc2c(-c3ccc(S(=O)(=O)O)cc3S(=O)(=O)[O-])c3ccc(=[N+](CC)CC)cc-3oc2c1	·	?	–	?	-51	?
Cc1cc(O)c(-c2cc(O)c(C)cc2O)cc1O	–	?	–	–	-67	–
O=C(NCCc1nnc2n1CCN(Cc1ccc(F)cc1)CC2)c1ccco1	·	·	–	·	·	·
O=C(N/N=C/c1ccco1)c1ccc(NC(=O)c2ccc(Cl)cc2)cc1	–	–	–	–	?	–
CCCCC1=CC2=CC(=O)C(C)(OC(=O)CC)C(=O)C2=CO1 (stereo not given)	–	?	–	?	-65	–
CCCCCCCCn1c2c(c(=N)c3ccccc31)CCC2	–	–	–	–	–	–
COc1cc(/C=C(\C#N)C(=O)Nc2ccc3c(c2)OCCO3)ccc1O	?	–	?	–	-56	–
C=C1C(=O)C=C2CN(C(=O)c3ccccc3)[C@@](Cc3ccc(F)cc3)(C(=O)OC)[C@@H]12	–	–	–	–	-77	–
Cc1csc(CN(C)C(=O)c2sc3ncnc(NCC4CCCO4)c3c2C)n1 (stereo not given)	·	·	–	·	·	·
SMILES	WRN inhibitor	FEN1 inh	Glioma ERSR ind	Pin1 inh	PI5P4Ka inh	Tb PGK inh
O=C(NCCN1CCOCC1)c1cc(-c2cccs2)on1	–	–	11µM	–	·	–
O=CNc1cc(-c2ccoc2)cn2c(-c3ccc(F)cc3)cnc12	–	·	–	·	-60	·
O=C1CCCC2=C1C1(CCSCC1)N=C(Nc1nc3ccccc3o1)N2	·	·	·	–	·	·
COc1cccc(CN2CCc3nnc(CCc4ccccc4)n3CC2)c1OC	·	·	–	·	·	·
Cc1cnc(-n2ncc(C(=O)NCC3COCCO3)c2C2CC2)nc1-c1cccs1 (stereo not given)	·	·	–	·	·	·
O=C(C[N+]12CN3CN(CN(C3)C1)C2)c1ccc(Cl)cc1	·	–	–	·	·	·
COC(=O)c1sc(-c2ccccc2)cc1NC(=O)Nc1ccc(F)cc1	·	89µM	–	–	·	–
O=C1NC(=S)S/C1=C\c1cc2ccccc2nc1N1CCCCC1	–[11.6 µM]	–	–	–	–	–
CCCNC(=O)c1nnsc1S(=O)c1ccc(Cl)cc1 (stereo not given)	20µM	?	–	–	?	–
CSc1nnc(CCNC(=O)c2ccc(-c3cccc(F)c3)cc2)n1-c1ccc(F)cc1	·	·	–	·	·	·
Cc1cccnc1-c1cccc2c1OC(CNC(=O)Cc1c(C)noc1C)C2 (stereo not given)	·	·	–	·	·	·
Cc1cc(N2C(=O)C(O)=C(C(=O)c3cc4ccccc4o3)C2c2ccc([N+](=O)[O-])cc2)no1 (stereo not given)	–	–	–	–	?	–
Cc1c(NC(=S)N/N=C/c2cc([N+](=O)[O-])ccc2O)c(=O)n(-c2ccccc2)n1C	–	–	–	–	-61	–
Cc1ccc(S(=O)(=O)c2ncccc2[N+](=O)[O-])cc1	50µM	–	–	–	–	–
CC1Cc2cc(/C=C3/SC(=S)NC3=O)ccc2O1 (stereo not given)	–	–	–	–	-94	–
CC(c1ccccc1)C1C(C#N)=C(N)SC(N)=C1C#N (stereo not given)	–	–	–	–	?	–
O=C1C(=O)C(c2cc(O)c(O)c(O)c2)Oc2cc(O)cc(O)c21 (stereo not given)	·	1.4µM	–	?	·	·
